Results filed as inconclusive are left out. Active and inactive are the calls of the source. Unless noted, the call rests on the fitted dose curve; in most records, active means well fitted inhibition curve with a large enough effect; inconclusive means small, poorly fitted or top-dose-only effect; inactive means flat fitted curve, though single readings scatter.
How the values were obtained:
[1] = qHTS drug screen for cell cycle checkpoint inhibitors in PARPi-resistant BRCA-mutant ovarian cancer cell lines. (AID 1963452; calls by dose curve); settings: PEO1/OlaR viability, CellTiter-Glo luminescence, 96 h, stronger effect = lower value
Outline: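 PEO1, PEO4 and PEO1/OlaR ovarian cancer cells, 600 per well, exposed 96 h at 37C to a dilution series. Viability read by CellTiter-Glo luminescence, normalized to DMSO and empty wells; activity summarized as Z-AUC.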

[2] = qHTS for identification of novel therapeutic agents for treatment of microphthalmiaassociated transcription factor (MiT) renal cell carcinoma (RCC) (AID 1963991); settings: CellTiter-Glo, 48 h, stronger effect = lower value
Outline: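 Three TFE3-fusion RCC lines (UOK109, UOK124, UOK145), 500 cells/well in complete medium, were treated with MIPE 4.0 compounds for 48 hours at 37 C. Viability was by CellTiter-Glo luminescence, normalized to DMSO (100%) and empty wells (0%); curves fitted over 11 concentrations.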

[3] = qHTS profiling for inhibitors of Plasmodium falciparum proliferation (AID 504749);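 further: 0% = DMSO vehicle and full inhibition = artemisinin control; nearly all actives have a fitted effect of over 60% in size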; settings: P. falciparum in erythrocytes, SYBR Green DNA, 72 h, at 28.7 µM (top of the series)
Outline: (§1)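 Readout was DNA-dye fluorescence from lysed cultures, ex 485/em 535 nm. Parasitized red cells had grown 72 h with compound; data scaled between 0.29 uM artemisinin and DMSO wells and corrected using vehicle-only plates.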

3D7 = experiment: as above; settings: P. falciparum in erythrocytes, SYBR Green DNA, 72 h; series mostly up to 28.7 µM
Outline: as §1

7G8 = experiment: as above; settings: P. falciparum in erythrocytes, SYBR Green DNA, 72 h; series mostly up to 28.7 µM
Outline: as §1

AA1029 = experiment: as above; settings: P. falciparum in erythrocytes, SYBR Green DNA, 72 h; series mostly up to 28.7 µM
Outline: as §1

AS120 = experiment: as above; settings: P. falciparum in erythrocytes, SYBR Green DNA, 72 h; series mostly up to 28.7 µM
Outline: as §1

[4] = measured here: PEO1 parental Z-AUC
[5] = TFE3-RCC UOK109 viability, measured here: UOK109 Z-AUC
[6] = TFE3-RCC viability, measured here: UOK124 Z-AUC
[7] = TFE3-RCC viability, measured here: UOK145 Z-AUC

NC(=O)C1CCCc2c1[nH]c1ccc(Cl)cc21 (centres undefined)
Z-AUC [1]: -0.722 (inactive)
Z-AUC [1, 4]: 0.489
Z-AUC ([1]; measured here: PEO4 Z-AUC): -0.557
z-score [2, 5]: 0.0433
z-score [2, 6]: 0.823
z-score [2, 7]: 0.151

Cc1cc(SCc2sc(-c3ccc(C(F)(F)F)cc3)nc2C)ccc1OCC(=O)O
Z-AUC [1]: 1.25 (inactive)
Z-AUC [1, 4]: 0.45
Z-AUC ([1]; measured here: PEO4 Z-AUC): 0.535
z-score [2, 5]: 0.936
z-score [2, 6]: 0.482
z-score [2, 7]: 0.629

Cc1n[nH]c(C)c1Cc1sc2c(c1C(=O)N1C[C@H](O)CO1)c(=O)n(C)c(=O)n2CC(C)C
Z-AUC [1]: -0.106 (inactive)
Z-AUC [1, 4]: -0.977
Z-AUC ([1]; measured here: PEO4 Z-AUC): -0.228
z-score [2, 5]: 0.549
z-score [2, 6]: 0.656
z-score [2, 7]: 0.704

CC[C@@H](C)[C@H](NC(=O)[C@H](CC1CCCCC1)NC(=O)c1ccno1)C(=O)N1CCC2(CCc3ccccc32)CC1
Z-AUC [1]: -0.29 (inactive)
Z-AUC [1, 4]: -0.177
Z-AUC ([1]; measured here: PEO4 Z-AUC): -0.471
z-score [2, 5]: 0.139
z-score [2, 6]: 0.261
z-score [2, 7]: -0.242

c1ccc([C@H]2CN3CCSC3=N2)cc1
Z-AUC [1]: -0.761 (inactive)
Z-AUC [1, 4]: -0.401
Z-AUC ([1]; measured here: PEO4 Z-AUC): -0.638
z-score [2, 5]: 0.343
z-score [2, 6]: 0.703
z-score [2, 7]: 0.523

CC(C[N+](C)(C)C)OC(N)=O (centres undefined)
Z-AUC [1]: 1.18 (inactive)
Z-AUC [1, 4]: 1.37
Z-AUC ([1]; measured here: PEO4 Z-AUC): 1.64
z-score [2, 5]: 0.592
z-score [2, 6]: 0.666
z-score [2, 7]: 0.688
activity, negative = inhibition ([3]; parasite line A): 8.36% (inactive)
activity, negative = inhibition ([3]; parasite line B): 9.26% (inactive)
Potency (3D7): inactive
Potency (7G8): inactive
Potency (AA1029): inactive
Potency (AS120): inactive

CC(c1cc2ccccc2s1)N(O)C(N)=O (centres undefined)
Z-AUC [1]: -0.588 (inactive)
Z-AUC [1, 4]: -0.0331
Z-AUC ([1]; measured here: PEO4 Z-AUC): -0.638
z-score [2, 5]: 0.403
z-score [2, 6]: 0.701
z-score [2, 7]: 0.104
activity, negative = inhibition ([3]; parasite line A): 3.01% (inactive)
activity, negative = inhibition ([3]; parasite line B): -4.79% (inactive)
Potency (3D7): inactive
Potency (7G8): inactive
Potency (AA1029): inactive

O=C1CCc2cc(OCCCCc3nnnn3C3CCCCC3)ccc2N1
Z-AUC [1]: -1.35 (inactive)
Z-AUC [1, 4]: -0.972
Z-AUC ([1]; measured here: PEO4 Z-AUC): -0.778
z-score [2, 5]: 0.489
z-score [2, 6]: 0.136
z-score [2, 7]: 0.331
Potency (3D7): inactive
Potency (7G8): inactive

COc1ccccc1-c1cccc(-c2c(O)c3cc(C#N)c(Cl)cc3[nH]c2=O)c1
Z-AUC [1]: 0.395 (inactive)
Z-AUC [1, 4]: 0.311
Z-AUC ([1]; measured here: PEO4 Z-AUC): 0.381
z-score [2, 5]: 1.05
z-score [2, 6]: -0.0424
z-score [2, 7]: 0.756

NCCc1ccc(O)c(O)c1
Z-AUC [1]: 0.293 (inactive)
Z-AUC [1, 4]: 0.902
Z-AUC ([1]; measured here: PEO4 Z-AUC): 0.891
z-score [2, 5]: 0.759
z-score [2, 6]: 0.079
z-score [2, 7]: 0.506
activity, negative = inhibition ([3]; parasite line A): -7.96% (inactive)
activity, negative = inhibition ([3]; parasite line B): 1.48% (inactive)
Potency (3D7): inactive
Potency (7G8): inactive
Potency (AA1029): inactive
Potency (AS120): inactive

From PubChem BioAssay (NCATS)
